Laboratory results as given in the supplement of paper PMC3545927.
The list shows a part of the results. The hit rate among all sequences tested is not known here.

Target: furin, P09958
Assay: furin cleavage Z-score vs untreated control; higher = more cleavage, active = 3.5 or more, inactive = 1 or less, 8 variable residues between constant flanks
Summary of the method: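 To give the cleavage Z-score, log read counts were set against furin-free reactions, lowess-adjusted and scaled by median absolute deviation. These counts came from PCR adapter-tagged, sequenced DNA released when purified furin cut 8-mer peptides fused to a cDNA oligonucleotide and held on magnetic beads by their N-terminus. Digests were 0.01 ml, 1:10 enzyme:substrate, in 50 mM HEPES pH 7.5 with CaCl2 and NaCl, for 7.5, 15 or 30 min.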

Chain of furin, P09958 (P09958 whole entry): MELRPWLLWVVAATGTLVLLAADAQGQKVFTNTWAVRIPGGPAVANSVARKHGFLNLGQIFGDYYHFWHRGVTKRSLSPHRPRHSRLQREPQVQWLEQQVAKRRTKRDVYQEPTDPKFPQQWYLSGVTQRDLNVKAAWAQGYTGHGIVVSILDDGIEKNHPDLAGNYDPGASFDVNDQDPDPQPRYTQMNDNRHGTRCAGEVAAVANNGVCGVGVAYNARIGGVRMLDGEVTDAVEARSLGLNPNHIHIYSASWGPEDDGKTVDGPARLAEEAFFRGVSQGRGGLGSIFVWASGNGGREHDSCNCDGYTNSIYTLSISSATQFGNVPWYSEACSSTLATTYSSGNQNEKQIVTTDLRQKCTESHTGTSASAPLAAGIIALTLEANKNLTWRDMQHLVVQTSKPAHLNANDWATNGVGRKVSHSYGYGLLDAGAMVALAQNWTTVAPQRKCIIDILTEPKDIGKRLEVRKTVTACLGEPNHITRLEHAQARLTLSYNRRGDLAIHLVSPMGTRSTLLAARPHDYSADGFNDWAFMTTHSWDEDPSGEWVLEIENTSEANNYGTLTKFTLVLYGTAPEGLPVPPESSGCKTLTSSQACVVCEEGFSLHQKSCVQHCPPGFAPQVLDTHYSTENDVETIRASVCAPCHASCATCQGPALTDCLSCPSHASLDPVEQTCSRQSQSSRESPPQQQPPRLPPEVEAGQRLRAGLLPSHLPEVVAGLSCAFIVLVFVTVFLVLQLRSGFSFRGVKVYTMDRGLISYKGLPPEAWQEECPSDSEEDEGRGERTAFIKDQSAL

CARFHRACRLAGNASASA [FS-1257]
furin cleavage Z-score (7.5 min): -0.645 (inactive)
furin cleavage Z-score (15 min): -0.00567 (inactive)
furin cleavage Z-score (30 min): -0.322 (inactive)

CALRYRHKRIAGNASASA [FS-1541]
furin cleavage Z-score (7.5 min): 6.08 (active)
furin cleavage Z-score (15 min): 8.2 (active)
furin cleavage Z-score (30 min): 8.94 (active)

CALRYRHKRLAGNASASA [FS-1542]
furin cleavage Z-score (7.5 min): 9.71 (active)
furin cleavage Z-score (15 min): 11.6 (active)
furin cleavage Z-score (30 min): 9.65 (active)

CALRDYIPRIAGNASASA [FS-1464]
furin cleavage Z-score (7.5 min): -0.691 (inactive)
furin cleavage Z-score (15 min): -1.05 (inactive)
furin cleavage Z-score (30 min): -0.313 (inactive)

CAWGRRKARMAGNASASA [FS-1437]
furin cleavage Z-score (7.5 min): 8.17 (active)
furin cleavage Z-score (15 min): 11.8 (active)
furin cleavage Z-score (30 min): 9.74 (active)

CAYPNRPDRPAGNASASA [FS-110]
furin cleavage Z-score (7.5 min): -0.325 (inactive)
furin cleavage Z-score (15 min): 0.955 (inactive)
furin cleavage Z-score (30 min): 0.00762 (inactive)

CAQGCRKDRGAGNASASA [FS-77]
furin cleavage Z-score (7.5 min): -1.71 (inactive)
furin cleavage Z-score (15 min): 0.374 (inactive)
furin cleavage Z-score (30 min): -0.248 (inactive)

CATKKRPRRMAGNASASA [FS-1171]
furin cleavage Z-score (7.5 min): 7.17 (active)
furin cleavage Z-score (15 min): 8.34 (active)
furin cleavage Z-score (30 min): 8.69 (active)

CAYCLSTGCVAGNASASA [HC997]
furin cleavage Z-score (7.5 min): -1.15 (inactive)
furin cleavage Z-score (15 min): 0.0405 (inactive)
furin cleavage Z-score (30 min): -1.03 (inactive)

CALKRRDRRMAGNASASA [FS-1227]
furin cleavage Z-score (7.5 min): 12 (active)
furin cleavage Z-score (15 min): 13.4 (active)
furin cleavage Z-score (30 min): 10.3 (active)

CAYCLRKRRMAGNASASA [FS-1664]
furin cleavage Z-score (7.5 min): 8.61 (active)
furin cleavage Z-score (15 min): 9.15 (active)
furin cleavage Z-score (30 min): 7.84 (active)

CAACLRKLGVAGNASASA [HC1614]
furin cleavage Z-score (7.5 min): -0.73 (inactive)
furin cleavage Z-score (15 min): -0.95 (inactive)
furin cleavage Z-score (30 min): 1.04

CASWERPRRPAGNASASA [FS-876]
furin cleavage Z-score (7.5 min): -1.15 (inactive)
furin cleavage Z-score (15 min): -0.626 (inactive)
furin cleavage Z-score (30 min): 0.927 (inactive)

CAFERRSFETAGNASASA [FS-2390]
furin cleavage Z-score (7.5 min): -1.51 (inactive)
furin cleavage Z-score (15 min): -1.58 (inactive)
furin cleavage Z-score (30 min): -0.598 (inactive)

CAGMVSKGWRAGNASASA [HC669]
furin cleavage Z-score (7.5 min): -0.876 (inactive)
furin cleavage Z-score (15 min): 0.139 (inactive)
furin cleavage Z-score (30 min): -1.14 (inactive)

CAVIIKLGALAGNASASA [HC629]
furin cleavage Z-score (7.5 min): 0.217 (inactive)
furin cleavage Z-score (15 min): -0.103 (inactive)
furin cleavage Z-score (30 min): 0.349 (inactive)

CASWPCSAHLAGNASASA [HC2488]
furin cleavage Z-score (7.5 min): 0.993 (inactive)
furin cleavage Z-score (15 min): 0.675 (inactive)
furin cleavage Z-score (30 min): 1.37

CADSEVVTSTAGNASASA [HC2297]
furin cleavage Z-score (7.5 min): -0.913 (inactive)
furin cleavage Z-score (15 min): 1.6
furin cleavage Z-score (30 min): 0.0245 (inactive)

CAYLVTRHADAGNASASA [HC726]
furin cleavage Z-score (7.5 min): -0.934 (inactive)
furin cleavage Z-score (15 min): -0.697 (inactive)
furin cleavage Z-score (30 min): -0.629 (inactive)

CAAKRRPRRMAGNASASA [FS-1302]
furin cleavage Z-score (7.5 min): 7.77 (active)
furin cleavage Z-score (15 min): 7.84 (active)
furin cleavage Z-score (30 min): 6.56 (active)

CAMLKRFARMAGNASASA [FS-1036]
furin cleavage Z-score (7.5 min): 9.66 (active)
furin cleavage Z-score (15 min): 12.7 (active)
furin cleavage Z-score (30 min): 9.59 (active)

CAYPPKPCGIAGNASASA [HC405]
furin cleavage Z-score (7.5 min): -0.254 (inactive)
furin cleavage Z-score (15 min): 1.24
furin cleavage Z-score (30 min): -0.00218 (inactive)

CAMEECTQHLAGNASASA [HC36]
furin cleavage Z-score (7.5 min): 1.8
furin cleavage Z-score (15 min): 0.851 (inactive)
furin cleavage Z-score (30 min): 0.876 (inactive)

CAAAQLAAPGAGNASASA [HC1069]
furin cleavage Z-score (7.5 min): 0.864 (inactive)
furin cleavage Z-score (15 min): -0.982 (inactive)
furin cleavage Z-score (30 min): -0.549 (inactive)

CAAVCCSMSYAGNASASA [HC1983]
furin cleavage Z-score (7.5 min): -0.929 (inactive)
furin cleavage Z-score (15 min): -0.792 (inactive)
furin cleavage Z-score (30 min): 0.279 (inactive)

CARTRRPGEPAGNASASA [FS-2835]
furin cleavage Z-score (7.5 min): -0.179 (inactive)
furin cleavage Z-score (15 min): 0.383 (inactive)
furin cleavage Z-score (30 min): 0.174 (inactive)

CARTRRYTLFAGNASASA [FS-2191]
furin cleavage Z-score (7.5 min): 2.37
furin cleavage Z-score (15 min): 3.82 (active)
furin cleavage Z-score (30 min): 4.23 (active)

CARTRRYYLSAGNASASA [FS-3112]
furin cleavage Z-score (7.5 min): -0.7 (inactive)
furin cleavage Z-score (15 min): 2.33
furin cleavage Z-score (30 min): 1.85

CARFRRQDVRAGNASASA [FS-2665]
furin cleavage Z-score (7.5 min): 3.01
furin cleavage Z-score (15 min): 3.49
furin cleavage Z-score (30 min): 4.11 (active)

CARSRRSEERAGNASASA [FS-3237]
furin cleavage Z-score (7.5 min): 6.2 (active)
furin cleavage Z-score (15 min): 7.41 (active)
furin cleavage Z-score (30 min): 5.66 (active)

CARTRREAPRAGNASASA [FS-2096]
furin cleavage Z-score (7.5 min): 11.6 (active)
furin cleavage Z-score (15 min): 11.4 (active)
furin cleavage Z-score (30 min): 9.47 (active)

CARSRRLQQRAGNASASA [FS-2090]
furin cleavage Z-score (7.5 min): -1.41 (inactive)
furin cleavage Z-score (15 min): -1.28 (inactive)
furin cleavage Z-score (30 min): -0.156 (inactive)

CARSQRSEERAGNASASA [FS-2813]
furin cleavage Z-score (7.5 min): -1.38 (inactive)
furin cleavage Z-score (15 min): -0.785 (inactive)
furin cleavage Z-score (30 min): 0.605 (inactive)

CAAETTVRLRAGNASASA [HC927]
furin cleavage Z-score (7.5 min): 0.749 (inactive)
furin cleavage Z-score (15 min): -0.382 (inactive)
furin cleavage Z-score (30 min): 0.0108 (inactive)

CARCVRICSKAGNASASA [FS-2899]
furin cleavage Z-score (7.5 min): 1.54
furin cleavage Z-score (15 min): -0.229 (inactive)
furin cleavage Z-score (30 min): -0.326 (inactive)

CASYPCSAHLAGNASASA [HC2489]
furin cleavage Z-score (7.5 min): 0.414 (inactive)
furin cleavage Z-score (15 min): -1.17 (inactive)
furin cleavage Z-score (30 min): 1.74

CATFALWRVSAGNASASA [HC1200]
furin cleavage Z-score (7.5 min): -1.06 (inactive)
furin cleavage Z-score (15 min): -0.9 (inactive)
furin cleavage Z-score (30 min): -0.368 (inactive)

CAVLCCSMSYAGNASASA [HC2005]
furin cleavage Z-score (7.5 min): 0.0781 (inactive)
furin cleavage Z-score (15 min): 1.47
furin cleavage Z-score (30 min): 0.67 (inactive)

CARSRRQDVRAGNASASA [FS-2818]
furin cleavage Z-score (7.5 min): 1.35
furin cleavage Z-score (15 min): 3.52 (active)
furin cleavage Z-score (30 min): 2.66

CATFHKAEYRAGNASASA [EK4]
furin cleavage Z-score (7.5 min): -1.71 (inactive)
furin cleavage Z-score (15 min): -2.3 (inactive)
furin cleavage Z-score (30 min): -0.599 (inactive)

CARFRRSETPAGNASASA [FS-1854]
furin cleavage Z-score (7.5 min): 6.5 (active)
furin cleavage Z-score (15 min): 5.93 (active)
furin cleavage Z-score (30 min): 5.18 (active)

CARFRRAANRAGNASASA [FS-1702]
furin cleavage Z-score (7.5 min): 7.75 (active)
furin cleavage Z-score (15 min): 10.5 (active)
furin cleavage Z-score (30 min): 7.34 (active)

CARFRRSVPRAGNASASA [FS-2667]
furin cleavage Z-score (7.5 min): 8.62 (active)
furin cleavage Z-score (15 min): 7.98 (active)
furin cleavage Z-score (30 min): 7.02 (active)

CARSRRRSGRAGNASASA [FS-3094]
furin cleavage Z-score (7.5 min): 1.03
furin cleavage Z-score (15 min): 0.486 (inactive)
furin cleavage Z-score (30 min): 1.5

CARFYRYMGRAGNASASA [FS-2141]
furin cleavage Z-score (7.5 min): 0.0635 (inactive)
furin cleavage Z-score (15 min): 0.964 (inactive)
furin cleavage Z-score (30 min): -0.333 (inactive)

CARFRKAYKPAGNASASA [FS-2926]
furin cleavage Z-score (7.5 min): 0.349 (inactive)
furin cleavage Z-score (15 min): -0.617 (inactive)
furin cleavage Z-score (30 min): -0.661 (inactive)

CADFVRSITPAGNASASA [FS-1878]
furin cleavage Z-score (7.5 min): -0.721 (inactive)
furin cleavage Z-score (15 min): -0.817 (inactive)
furin cleavage Z-score (30 min): -2.11 (inactive)

CARRFRSVPRAGNASASA [FS-2369]
furin cleavage Z-score (7.5 min): -0.464 (inactive)
furin cleavage Z-score (15 min): 0.0993 (inactive)
furin cleavage Z-score (30 min): 0.454 (inactive)

CARERRSEEPAGNASASA [FS-1890]
furin cleavage Z-score (7.5 min): -0.884 (inactive)
furin cleavage Z-score (15 min): 3.45
furin cleavage Z-score (30 min): 0.678 (inactive)
